Screening results from PubChem BioAssay.
BJeLR viability: BJeLR cell viability loss; BJeLR (HRASV12) viability, CellTiter-Glo ATP luminescence, 48 h; inhibition, % (concentration not given with the values); 0.17% of 300,000 active; in the data active = inhibition above about 50%; inconclusive = no clear call, values can overlap the other calls
PrPC TRFRET: inhibitors of human cell surface prion protein PrPC | TR-FRET read-out | 0.43% of 370,000 active | inhibition, % at 13.8 µM; in the data active = inhibition above about 24%; also: 0% = median of the test wells and 100% = reference compound wells
PriA SSB inh: inhibitors of Klebsiella pneumoniae PriA binding to SSB C-terminal tail | 0.6% of 430,000 active | inhibition, % at 33 µM | AlphaScreen SSBct-PriA binding, biotinylated peptide; in the data active = inhibition mostly above about 37%, no sharp cut-off; inactive = mostly below about 20%;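 also: plate controls were negative control peptide for no effect and reference peptide for full effect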
Yp Topo-I inh: inhibitors of Yersinia pestis topoisomerase I. Y. pestis Topo-I cleavage product accumulation, plate reader. activity, % at 10 µM. 0.064% of 360,000 active. AID 504884; in the data active = activity above about 50%, passing the limit was not always enough; inconclusive = no clear call, values can overlap the other calls
PrP 5UTR inh: suppresses PrP 5' UTR mRNA reporter expression; cell-based PrP 5' UTR mRNA reporter, plate reader; inhibition, % (no concentration beside the values); 0.35% of 340,000 active; in the data active = inhibition above about 52%; also: 0 = median of the neutral control wells
PfHsp40 yeast: rescue of PfHsp40-mediated yeast toxicity | S. cerevisiae expressing PfHsp40, growth rescue, ATP luminescence | 0.68% of 340,000 active | AID 504582 | growth rescue, % at 12.5 µM; in the data active = growth rescue above about 28%, passing the limit was not always enough; inconclusive = no clear call, values can overlap the other calls;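 also: yeast W303a lacking pdr1 and pdr3 grown in galactose medium; growth measured after three days at 30 °C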
* = called active by the depositor; ? = inconclusive; . = not tested or not shown. Hits are enriched below; roughly 1.7% of the tested compounds scored in any of these assays.

SMILES	BJeLR viability	PrPC TRFRET	PriA SSB inh	Yp Topo-I inh	PrP 5UTR inh	PfHsp40 yeast
COc1ccc(CC(=O)NCC(=O)N/N=C\c2cccc(Br)c2)cc1	.	.	-1.0	.	.	.
O=C(NCCn1ccn2nccc12)C1c2ccccc2Oc2ccccc21	.	.	-13.0	.	.	.
Cc1cccc(NC(=O)Nc2ccc(CN3CCN(c4ccccn4)CC3)cc2)c1	.	.	41.0*	.	.	.
O=C(NCc1nnc(SC/C=C/c2ccccc2)o1)c1c(F)cccc1F	.	.	-8.0	.	.	.
COc1ccc(-c2sc3ccccc3c2-c2ccc(OCCN(C)C)cc2)cc1	.	-1.1	24.8	-20.3	-4.2	19.3
COc1ccc(OC)c(NC(=O)CSc2nnc(Cc3cccn3C)n2Cc2ccccc2)c1	.	.	39.0*	.	.	.
O=C(CCc1ccc(F)c(Cl)c1)N1CC(Oc2nccs2)C1	.	.	-10.0	.	.	.
COc1cc(C(=O)/C=C/c2cccnc2)c([N+](=O)[O-])cc1OC	55.5*	-13.6	-20.2	5.5	-36.0	1.9
CCc1cccc(C)c1N(C(=O)Cn1c(COC)nc2ccccc21)C(C)COC (stereo not given)	-2.4	-3.5	46.4*	21.7	-23.0	-2.3
O=C(NCc1cccs1)N1CCCSCC1CN1CCCC1 (stereo not given)	.	.	14.0	.	.	.
O=C(Cc1csc(NC(=O)c2ccc[nH]c2=O)n1)NCC1CCCO1 (stereo not given)	.	.	-10.0	.	.	.
c1ccc(-c2nnc(SCc3nc4ccccc4[nH]3)n2Cc2ccco2)nc1	-7.8	7.1	88.0*	17.2	-37.2	-0.4
C1=C(c2sc3ccccc3c2-c2ccc(OCCN3CCOCC3)cc2)CCCC1	.	10.1	41.3*	13.7	-29.6	-1.5
COc1cccc(C(=O)Nc2nc(-c3ccccn3)cs2)c1OC	.	.	-23.0	.	.	.
Cc1ccc(CNC(=O)c2ccc3c(=O)c(O)c(-c4ccc(C)cc4)[nH]c3c2)cc1	-1.5	-2.6	18.5	18.4	36.9	164.4*
O=C(NCc1ccncc1)[C@H]1CCCN(c2ccc(Sc3ccc(Br)cc3)nn2)C1	.	.	4.0	.	.	.
CC(=O)Nc1ccc(NC(=O)C(C)OC(=O)CCC2CCCCC2)cc1 (stereo not given)	7.4	-4.5	-4.8	16.3	-10.7	0.7
CCN(CC)c1ccc(/C=N/NC(=O)c2cccc(S(=O)(=O)N3CCOCC3)c2)c(O)c1	53.6*	3.6	.	3.8	30.4	230.9*
CCOc1cc(-c2ccc(N)c(OCC)c2)ccc1N	-5.2	0.4	69.9*	-7.5	-9.0	-0.6
c1c[nH]c(CN2CCN(Cc3ncc[nH]3)CC2)n1	.	-3.5	14.3	1.2	-16.3	383.8*
CCOC(=O)[C@]12Cc3ccc(C)cc3[C@H]1N(C1CCCCC1)C(=O)c1ccccc12	.	33.0*	.	.	.	.
CCOc1ccc(CC(=O)Nc2ccc(C)c(N3CCCC3=O)c2)cc1	.	.	-15.0	.	.	.
Cc1ccc(OCc2nc(C#N)c(N3CCC(C)CC3)o2)cc1	.	.	95.9*	.	.	.
COc1ccc(-c2nc(C#N)c(N3CCCCC3)o2)cc1	1.1	10.4	49.7*	11.7	-3.5	3.8
CCS(=O)(=O)N1CCCc2cc(NC(=O)c3ccccc3Cl)ccc21	.	.	-11.0	.	.	.
SMILES	BJeLR viability	PrPC TRFRET	PriA SSB inh	Yp Topo-I inh	PrP 5UTR inh	PfHsp40 yeast
C=C1C(=O)O[C@@H]2C[C@@H](C)[C@@H]3C4OC4C(=O)[C@@]3(C)[C@@H](O)[C@H]12 (stereo not given in full)	36.6	36.1*	-22.6	-12.5	-58.3	2.7
O=C(O)Cc1ccc(O)c2ncccc12	.	.	86.8*	.	.	.
O=C(OCc1nc2ccccc2s1)c1ccc([N+](=O)[O-])s1	.	.	10.0	.	.	.
c1ccc(CN2CCN(c3ncnc4c3[nH]c3ccccc34)CC2)cc1	5.0	55.5*	6.2	-10.3	-0.7	-0.4
O=C(N1CCOCC1)N1CCS[C@H](c2ccccc2Cl)CC1	.	.	-8.0	.	.	.
O=C(/C=C/NCc1cccnc1)c1ccc(-c2ccccc2)cc1	-11.2	-3.3	1.0	-8.0	-9.9	114.5*
Oc1ccc(COc2cccc3cccnc23)c2cccnc12	.	.	32.4	.	.	.
Cc1ccc(NC(=O)Nc2nc(C(=O)N3CCN(C(=O)c4ccco4)CC3)cs2)cc1	.	.	0.0	.	.	.
CCOc1cc(NCc2ccccc2)c2ncn(C(C)C)c2c1	.	-0.7	-16.5	14.5	-32.5	6.6
O=[N+]([O-])c1ccccc1Nc1ccccc1	1.3	-9.2	69.9*	3.5	-21.3	-0.8
Nc1c(N)c2cccnc2c2ncccc12	.	.	94.9*	.	.	.
COc1cccc(-c2sc3ccc(OC)cc3c2-c2cc(F)cc(OC)c2)c1	.	0.8	1.1	6.0	-22.0	-0.3
CCOC(=O)c1ccc2c(c1)n(CC)c(/C=C/N(C)c1ccccc1)[n+]2CC	8.9	-1.7	-7.2	21.4	-24.6	-0.5
CC(=O)N=c1scc(-c2ccccc2)n1-c1cccc(O)c1	1.4	2.1	-6.0	7.6	-6.2	1.5
Cc1cc(C(=O)Nc2ccc(S(N)(=O)=O)cc2)nn1C	.	.	-14.0	.	.	.
CNc1nc(-c2c[nH]c3ccccc23)cs1	-6.4	3.5	51.7*	-11.3	-28.1	15.7
CN1C(=O)C2(N=c3ccccc3=N2)c2ccccc21	-2.6	.	-8.2	2.7	-13.0	55.0*
CCOc1ccc2c(c1)C(=O)c1cc(OCC(=O)O)ccc1-2	-9.3	2.7	-0.1	-6.4	-7.0	0.3
C=C1C(=O)O[C@H]2C[C@@H](C)[C@@H]3C=CC(=O)[C@@]3(C)C[C@H]12	27.3	26.1*	-24.4	.	.	.
O=C(CSc1ncnc2sc3c(c12)CCC3)c1ccc2c(c1)OCO2	.	.	1.0	.	.	.
COC1=C(Nc2ccc(C)cc2)C(=O)c2ccccc2C1=O	-9.2	-2.3	90.1*	3.4	-39.8	1.5
O=S1(=O)Nc2c(ccc3cccnc23)-c2ccccc21	2.3	.	96.9*	4.3	23.8	18.9
COc1ccccc1C(=O)Nc1nc(-c2ccc(S(=O)(=O)N3CCOCC3)cc2)cs1	7.5	24.9*	-0.8	32.5	-22.5	3.5
Cc1cccn2cc(-c3ccc(NC(=O)c4ccc5c(c4)OCO5)cc3)nc12	.	.	8.0	.	.	.
COc1ccc(C(=O)N2N=C(c3cccs3)CC2c2cccc(OC)c2O)cc1 (stereo not given)	.	.	34.0	.	.	.
SMILES	BJeLR viability	PrPC TRFRET	PriA SSB inh	Yp Topo-I inh	PrP 5UTR inh	PfHsp40 yeast
CCOc1ccc(S(=O)(=O)Nc2ccc(Nc3ccc(-n4cccn4)nn3)cc2)cc1	.	.	70.0*	.	.	.
O=[N+]([O-])c1nn(-c2ccccc2)n(O)c1=NC1CCCCC1	.	.	51.5	.	.	.
CC1CCCN(S(=O)(=O)c2ccc(C(=O)N(CCN(C)C)c3nc4cc5c(cc4s3)OCO5)cc2)C1 (stereo not given)	.	.	22.0	.	.	.
O=C(Nc1nc2ccccc2s1)c1ccc(N2CCCCC2)c([N+](=O)[O-])c1	-0.2	0.7	39.1*	-15.8	-65.6	-0.3
CCOC(=O)c1c(CSC(=N)N)n(-c2ccc(C)cc2)c2cc(Br)c(OC(C)=O)cc12	83.8*	10.3	10.4	-15.4	-34.5	0.7
O=C(Nc1ccccc1Cl)c1ccccc1	7.2	5.6	-1.2	5.8	-36.4	-0.4
CC1CCN(c2oc(Cc3cccc4ccccc34)nc2C#N)CC1	9.2	-0.5	56.0*	54.8*	-7.5	?
